Results on 18 molecules are retold here after the antibiotic and cytotoxicity screens of Wong et al. (2023).

SMILES strings stand for the structures. Screen size: about 39,000 compounds; about 3,300 (8.5%) were called active. This is one part of a sample in which actives are shown more often than they occur.

The assay has as its system HepG2. The experiment in a line: cytotoxicity call (relative viability < 0.9). The conditions noted are these: 10 µM.
In the case of `C[C@H](CO)N1C[C@H](C)[C@H](CN(C)Cc2ccc(Cl)c(Cl)c2)Oc2ccc(NS(=O)(=O)c3ccc(F)cc3)cc2CC1=O`, the cytotoxicity call is “inactive”. With `CCC(c1ccc(O)cc1)C(CC)c1ccc(O)cc1` (stereo unspecified), the cytotoxicity call is “inactive”. Then `CCS(=O)(=O)Nc1ccc2c(c1)C(=O)N(C)[C@@H]1CC[C@H](CC(=O)NCc3ccccc3F)O[C@@H]1CO2`, with “inactive”; and `C[C@H]1COC(=O)[C@@H](Cc2ccc(F)cc2)CCC=CC[C@@H](CC(=O)N[C@H](CO)Cc2ccccc2)C(=O)N1`, with “inactive”; and `C[C@@H]1CN([C@H](C)CO)C(=O)c2cc(NC(=O)CCC(F)(F)F)ccc2O[C@@H](C)CCCCO[C@H]1CN(C)Cc1ccc(Cl)c(Cl)c1`, with “active”. Under `Cn1c(=O)c(F)c(Nc2ccc(I)cc2F)c2c(=O)n(C[C@@H](O)CO)cnc21` stands “active”. `COC1C=CC23c4cc5c(cc4CN(CC2O)C3C1)OCO5` (stereo unspecified): the cytotoxicity call was “inactive”.

As for `C[C@@H]1CN([C@@H](C)CO)C(=O)c2cc(NC(=O)Nc3cccc4ccccc34)ccc2O[C@@H]1CN(C)Cc1ccncc1`, the cytotoxicity call was “inactive”. Then `C[C@H](CO)N1C[C@H](C)[C@H](CN(C)S(=O)(=O)c2cn(C)cn2)Oc2ccc(NC(=O)NC3CCCCC3)cc2CC1=O`, with “inactive”; and `C[C@H]1CN([C@@H](C)CO)S(=O)(=O)c2ccc(-c3ccncc3)cc2O[C@H]1CN(C)Cc1ccc(Oc2ccccc2)cc1`, with “inactive”. Under `O=c1[nH]c2ccc(F)cc2nc1O` stands “inactive”; under `COc1ccc(NC(=O)Nc2ccc3c(c2)C(=O)N([C@H](C)CO)C[C@H](C)[C@H](CN(C)C(=O)CCC(F)(F)F)OCCCC[C@H](C)O3)cc1`, “inactive”; under `COc1ccc(CN(C)C[C@@H]2OCCCC[C@@H](C)Oc3ccc(NS(=O)(=O)c4ccc(F)cc4)cc3C(=O)N([C@@H](C)CO)C[C@H]2C)cc1`, “inactive”.

Regarding `C[C@@H]1CCCCO[C@H](CN(C)Cc2ccc(C(=O)O)cc2)[C@H](C)CN([C@@H](C)CO)C(=O)c2cc(NC(=O)Nc3cccc4ccccc34)ccc2O1`, the cytotoxicity call is “inactive”.

Consider `COc1ccccc1S(=O)(=O)N[C@@H]1CC[C@@H](CCNC(=O)C2CC2)O[C@H]1CO`, for which the cytotoxicity call is “inactive”.

Regarding `C[C@@H]1CCCCO[C@H](CN(C)S(=O)(=O)c2ccccc2)[C@H](C)CN([C@@H](C)CO)C(=O)c2cc(NC(=O)Nc3ccccc3)ccc2O1`, the cytotoxicity call was “inactive”. Under `COCCNC(=O)[C@H]1[C@H](CO)[C@H]2Cn3c(cccc3=O)[C@@H]1N2S(=O)(=O)c1ccccc1C` stands “inactive”; under `CNC1C(OC2OC(CO)C(N)C(O)C2O)OC2CC(N)C(OC3C(N)CC(N)C(O)C3O)OC2C1O.O=S(=O)(O)O` (stereo unspecified), “inactive”.
